# Where a name gives a salt, the structure may show the parent alone. ± gives the standard error. In all, about 1,300 compounds went through this assay and about 75 (6%) showed an effect of 50% or more. Many of the other results were omitted from the sample, so strong results are more common in it than they were.
# Test system: Trichoderma virens ATCC 9645
# Assay: growth yield (OD600) relative to untreated control; higher = less growth inhibition
# Conditions: compound concentration: 100 uM
# Method in brief: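 Trichoderma virens ATCC 9645 spores from 7-day potato dextrose agar plates were suspended in potato dextrose broth at 15,000 spores ml^−1. Aliquots of 100 μl with library compounds at 100 μM final, with or without a co-applied biocide at 200 ng ml^−1, were grown in 96-well plates at 30 °C. OD600 was read at 40 h and 72 h on a BioTek EL800. Growth is expressed relative to the control without either agent, as means of duplicate screens.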
Structure (SMILES),growth yield (40 h) [%],growth yield (72 h) [%]
CCCCc1oc2ccccc2c1C(=O)c1cc(I)c(OCCN(CC)CC)c(I)c1 [Amiodarone hydrochloride],3.18,2.94
CN(C)CCCSC(=N)N [Dimaprit dihydrochloride],102 ± 3.3,99.5 ± 3.2
COc1c2occc2c(OC)c2c(=O)cc(C)oc12 [Khellin],97.7 ± 1.8,95.1 ± 5.1
O=c1[nH]c(=O)n([C@H]2C[C@H](O)[C@@H](CO)O2)cc1C(F)(F)F [Trifluridine],109.9 ± 0.95,106 ± 1.1
OCCOCCN1CCN(C2=Nc3ccccc3Sc3ccccc32)CC1 [Quetiapine hemifumarate],108 ± 15,106 ± 12
CC[C@H](C)C(=O)O[C@H]1CCC=C2C=C[C@H](C)[C@H](CC[C@@H]3C[C@@H](O)CC(=O)O3)[C@H]21 [Mevastatin],103 ± 7.6,96.2 ± 6.6
CC1(C)O[C@@H]2C[C@H]3[C@@H]4CCC5=CC(=O)C=C[C@]5(C)[C@H]4[C@@H](O)C[C@]3(C)[C@]2(C(=O)CO)O1 [Desonide],109 ± 11,98.7 ± 6.6
Oc1c(Cl)cc(Cl)c2cccnc12 [Chloroxine],1.27 ± 0.32,1.36 ± 0.32
COc1ccc2[nH]cc(CCNC(C)=O)c2c1 [Melatonin],101,97.3
CN1CCN(CCCN2c3ccccc3Sc3ccc(C(F)(F)F)cc32)CC1 [Trifluoperazine dihydrochloride],20 ± 0.95,63.35 ± 0.42
O=C(O)CCC(=O)Nc1ccc(S(=O)(=O)Nc2nccs2)cc1 [Succinylsulfathiazole],94.7 ± 3.5,93.9 ± 2.6
CC(=O)Oc1cc(C(F)(F)F)ccc1C(=O)O [Triflusal],94.5 ± 2.4,91.77 ± 0.32
NC[C@H]1CC[C@H](C(=O)O)CC1 [Tranexamic acid],99.75 ± 0.64,102.2 ± 0.73
COc1cc(C(=O)NCc2ccc(OCCN(C)C)cc2)cc(OC)c1OC [Trimethobenzamide hydrochloride],103 ± 2.4,97.75 ± 0.21
CN1CCN(CCCN2c3ccccc3Sc3ccc(S(=O)(=O)N(C)C)cc32)CC1 [Thioproperazine dimesylate],64.5 ± 11,90.7 ± 4.1
CCCCOc1cc(C(=O)OCCN(CC)CC)ccc1N [Benoxinate hydrochloride],103 ± 3,103 ± 1.1
CN(C)c1ccc(O)c2c1C[C@H]1C[C@H]3[C@H](N(C)C)C(O)=C(C(N)=O)C(=O)[C@@]3(O)C(O)=C1C2=O [Minocycline hydrochloride],95.3 ± 0.64,97.4 ± 2
CN(C)CCN(Cc1ccccc1)c1ccccn1 [Tripelennamine hydrochloride],107 ± 1.4,100 ± 1.6
Nc1c2ccccc2nc2ccccc12 [Aminacrine],98.64 ± 0.48,96.9 ± 2.9
O=C(CCCCC(=O)Nc1c(I)cc(I)c(C(=O)O)c1I)Nc1c(I)cc(I)c(C(=O)O)c1I [Iodipamide],103 ± 1.1,101.6 ± 0.32
CCCCC(CC)CN1CN(CC(CC)CCCC)CC(C)(N)C1 (stereo not drawn) [Hexetidine],105 ± 3.2,118 ± 6.3
O=C(O)Cc1sc(-c2ccccc2)nc1-c1ccc(Cl)cc1 [Fentiazac],63.1 ± 4.3,88.8 ± 4.9

Structure (SMILES),growth yield (40 h) [%],growth yield (72 h) [%]
N=C(N)NCCN1CCCCCCC1 [Guanethidine sulfate],99.6 ± 1.1,100.79 ± 0.1
CC/C(=C(\c1ccccc1)c1ccc(OCCN(C)C)cc1)c1ccccc1 [Tamoxifen citrate],1.11 ± 0.48,1.26 ± 0.21
NS(=O)(=O)c1cc2c(cc1C(F)(F)F)NC(Cc1ccccc1)NS2(=O)=O (stereo not drawn) [Bendroflumethiazide],106 ± 3.3,102 ± 3.4
NC(=O)c1cc[n+](CC2=C(C(=O)[O-])N3C(=O)[C@@H](NC(=O)[C@@H](c4ccccc4)S(=O)(=O)O)[C@H]3SC2)cc1 [Cefsulodin sodium salt],95 ± 4.8,99.3 ± 3.2
Cc1cnc(C(=O)NCCc2ccc(S(=O)(=O)NC(=O)NC3CCCCC3)cc2)cn1 [Glipizide],103.7 ± 0.48,104.3 ± 0.52
CC(=O)NCCCS(=O)(=O)O [Acamprosate calcium],98.32 ± 0.48,95.9 ± 1.7
COc1ncnc(NS(=O)(=O)c2ccc(N)cc2)c1OC [Sulfadoxine],91 ± 9.4,101 ± 2.6
O=C1c2cccc3c2[C@H](CCC3)CN1[C@@H]1CN2CCC1CC2 [Palonosetron hydrochloride],103 ± 6,99 ± 4.2
NS(=O)(=O)Cc1noc2ccccc12 [Zonisamide],104.5 ± 0.95,98.8 ± 1.9
CCN(CC)CCOC(=O)C(c1ccccc1)c1ccccc1 [Adiphenine hydrochloride],98.8 ± 7.6,96.9 ± 5.5
C#C[C@]1(O)CC[C@H]2[C@@H]3[C@H](C)CC4=C(CCC(=O)C4)[C@H]3CC[C@@]21C [Tibolone],88.31 ± 0.64,90.72 ± 0.1
CCOC(=O)/C=C(C)/C=C/C=C(C)/C=C/c1c(C)cc(OC)c(C)c1C [Etretinate],110 ± 6.3,107 ± 5.5
Cc1c(N(C)CS(=O)(=O)O)c(=O)n(-c2ccccc2)n1C [Dipyrone],91.7 ± 4.6,85.68 ± 0.73
Oc1ccc(OCc2ccccc2)cc1 [Monobenzone],48.6 ± 0.64,53.3 ± 1.7
CC(=O)c1ccc2c(c1)N(CCCN(C)C)c1ccccc1S2 [Acetopromazine maleate salt],109 ± 5.9,111 ± 4.1
"OCC(O)CN1CCN(c2ccccc2)CC1 (racemic) [Dropropizine (R,S)]",101 ± 1.6,101.7 ± 0.63
CN1[C@@H]2CC[C@H]1C[C@@H](OC(c1ccccc1)c1ccccc1)C2 [Benztropine mesylate],105 ± 3.6,102 ± 1.7
CNCC(O)c1ccc(OC(=O)C(C)(C)C)c(OC(=O)C(C)(C)C)c1 (stereo not given) [Dipivefrin hydrochloride],99.28 ± 0.79,100.2 ± 0.94
CC(C)(C)NC(=O)[C@H]1CC[C@H]2[C@@H]3CC[C@H]4NC(=O)C=C[C@]4(C)[C@H]3CC[C@]12C [Finasteride],84 ± 5.9,81.1 ± 2
CC[C@H](C)C(=O)O[C@H]1C[C@@H](C)C=C2C=C[C@H](C)[C@H](CC[C@@H]3C[C@@H](O)CC(=O)O3)[C@H]21 [Lovastatin],94.8 ± 5.2,94.5 ± 3.2
CC(Cc1cccc(C(F)(F)F)c1)NCCOC(=O)c1ccccc1 (stereo not drawn) [Benfluorex],83.5 ± 3.5,95.9 ± 1.9
"CCN(CC)CCOc1ccc(C(=C(Cl)c2ccccc2)c2ccccc2)cc1 [Clomiphene citrate (Z,E)]",1.75 ± 1.1,2.2 ± 0.1

Structure (SMILES),growth yield (40 h) [%],growth yield (72 h) [%]
CCN(Cc1ccncc1)C(=O)C(CO)c1ccccc1 (stereo not drawn) [Tropicamide],99.6 ± 1.8,102 ± 1.1
O=C(O)c1cn(-c2ccc(F)cc2)c2cc(N3CCNCC3)c(F)cc2c1=O [Sarafloxacin],101 ± 4.1,97 ± 2.4
CCn1cc(C(=O)O)c(=O)c2cnc(N3CCCC3)nc21 [Piromidic acid],90.5 ± 5.7,92.1 ± 4
CNCC[C@@H](Oc1cccc2ccccc12)c1cccs1 [(R)-Duloxetine hydrochloride],99.1 ± 2.9,107 ± 3.1
O=C(CCCN1CCC(O)(c2ccc(Br)cc2)CC1)c1ccc(F)cc1 [Bromperidol],104.4 ± 0.48,105.4 ± 0.1
COc1ccc(C(=O)NCc2ccc(OCCN(C)C)cc2)cc1OC [Itopride],105 ± 5.7,105 ± 3.7
CN(C)[C@@H]1C(O)=C(C(=O)NCNCCCC[C@H](N)C(=O)O)C(=O)[C@@]2(O)C(O)=C3C(=O)c4c(O)cccc4[C@@](C)(O)[C@H]3C[C@@H]12 [Lymecycline],82.1 ± 2.7,73.83 ± 0.63
CCCCc1oc2ccc(NS(C)(=O)=O)cc2c1C(=O)c1ccc(OCCCN(CCCC)CCCC)cc1 [Dronedarone hydrochloride],6.19 ± 1.8,1.99 ± 0.52
Cc1cccc(N(C)C(=S)Oc2ccc3ccccc3c2)c1 [Tolnaftate],0,0
COC(=O)CCc1ccc(OCC(O)CNC(C)C)cc1 (stereo not drawn) [Esmolol hydrochloride],105 ± 4.6,100 ± 1.5
CC(COc1ccccc1)N(CCCl)Cc1ccccc1 (stereo not drawn) [Phenoxybenzamine hydrochloride],104 ± 4.6,103 ± 4.2
Clc1ccc2c(c1)CCc1cccnc1C2=C1CCNCC1 [Desloratadine],106 ± 6.8,105 ± 4.8
CC(C)n1c(/C=C/C(O)CC(O)CC(=O)O)c(-c2ccc(F)cc2)c2ccccc21 (stereo not drawn) [Fluvastatin sodium salt],1.91 ± 1.3,1.78 ± 0.94
COc1cc2nc(N3CCN(C(=O)c4ccco4)CC3)nc(N)c2cc1OC [Prazosin hydrochloride],105 ± 5.7,101 ± 1.4
CO[C@@]1(NC(=O)C(C(=O)O)c2ccc(O)cc2)C(=O)N2C(C(=O)O)=C(CSc3nnnn3C)CO[C@@H]21 (stereo not given in full) [Moxalactam disodium salt],96.1 ± 0.16,92.71 ± 0.63
CN(C)[C@@H]1C(O)=C(C(N)=O)C(=O)[C@@]2(O)C(O)=C3C(=O)c4c(O)ccc(Cl)c4[C@@](C)(O)[C@H]3C[C@@H]12 [Chlortetracycline hydrochloride],90.54 ± 0.32,90.93 ± 0.32
CCCc1nc(C(C)(C)O)c(C(=O)O)n1Cc1ccc(-c2ccccc2-c2nnn[nH]2)cc1 [Olmesartan],100 ± 3.2,99.8 ± 2.9
c1ccc2[nH]c(-c3cscn3)nc2c1 [Tiabendazole],1.43 ± 1.4,1.26 ± 1.3
CC(C)NC[C@@H](O)COc1ccc(CC(N)=O)cc1 [(R)-(+)-Atenolol],102 ± 4,97.8 ± 1.8
CN1CCN(CCCN2c3ccccc3Sc3ccc(Cl)cc32)CC1 [Prochlorperazine dimaleate],31 ± 8.7,108 ± 2.4
O=C1c2c(O)ccc(O)c2C(=O)c2c(NCCNCCO)ccc(NCCNCCO)c21 [Mitoxantrone dihydrochloride],2.86 ± 2.9,0.21 ± 0.21
